Article PMC10726135, “HNF4α isoforms regulate the circadian balance between carbohydrate and lipid metabolism in the liver”
The full ranking holds about 18,000 sequences; the median of “log2 normalized intensity” is about 0.36, and the highest 2% start at about 7.3. This excerpt belongs to a sample that is enriched for the highest values.

biological target: T1, HNF4alpha8 (COS-7 nuclear extract) (Homo sapiens, UniProt P41235-5 1-452); test: protein-binding microarray; COS-7 nuclear extract on double-stranded Agilent 4x180k PBM; binding buffer, salt, pH and temperature not given in the material; high values mean tight binding; conditions: chain copies: 2; label: 3' end of strand 1 on the slide; dsDNA, one strand shown
T1 sequence: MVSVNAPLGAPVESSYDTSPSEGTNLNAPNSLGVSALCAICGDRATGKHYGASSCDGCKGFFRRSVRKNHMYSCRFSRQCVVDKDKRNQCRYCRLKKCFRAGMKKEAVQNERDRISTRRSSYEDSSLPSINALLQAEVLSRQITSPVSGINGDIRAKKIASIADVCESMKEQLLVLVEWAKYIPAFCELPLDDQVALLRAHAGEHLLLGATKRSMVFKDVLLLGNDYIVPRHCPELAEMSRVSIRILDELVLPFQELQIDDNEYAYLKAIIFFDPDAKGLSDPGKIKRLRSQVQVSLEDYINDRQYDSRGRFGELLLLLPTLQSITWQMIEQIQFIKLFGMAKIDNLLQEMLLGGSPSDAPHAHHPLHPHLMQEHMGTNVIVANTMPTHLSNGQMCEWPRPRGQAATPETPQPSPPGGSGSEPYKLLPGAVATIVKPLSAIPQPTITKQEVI
Method in brief: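 A custom Agilent SurePrint G3 4x180k array, spotted in quadruplicate with ~44,000 test sequences as ~60-nt oligonucleotides made double-stranded, was incubated with nuclear extracts. The extracts came from COS-7 cells transiently transfected by CaPO4 with a human HNF4α isoform expression vector. Bound HNF4α was imaged on an Agilent G2565CA scanner at 2-µm resolution, and the binding signal was taken as Agilent software's background-corrected, normalized gProcessedSignal.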

Sequence	binding signal [log2 normalized intensity]
ACATTAATCAGTCGCGTATCTGACTTTATCGCCTAGGGAGATTAGAGTATCGGTCGA	0.606
ATGGAGCTGGAGGGCAAAGGTCAGAGGCTGGCCTAGGGAGATTAGAGTATCGGTCGA	6.88
TGAACTTTGAACACCTCTTCTTTCTTCTCTGCCTAGGGAGATTAGAGTATCGGTCGA	4.71
TACCTTTCCTGCATTAACATCAACATGGACGCCTAGGGAGATTAGAGTATCGGTCGA	2.03
ACAACCAGGGAGATGTGAGCGACCTTTGCAGCCTAGGGAGATTAGAGTATCGGTCGA	4.55
TCACTGACCTCTGCCCTACTGTATATCCTGGCCTAGGGAGATTAGAGTATCGGTCGA	2.89
ACCGTAAATGCATTATTGCACTGTGCTTTGGCCTAGGGAGATTAGAGTATCGGTCGA	1.3
TGGACTTTGGTCCTGGTCAGACTTGCCACGGCCTAGGGAGATTAGAGTATCGGTCGA	5.42
GAACAGGTCAAAGGTCAGTTTCTTTAAGACGCCTAGGGAGATTAGAGTATCGGTCGA	7.63
CCAGTTCTTTTGACCTTTGCCTCATTCTTAGCCTAGGGAGATTAGAGTATCGGTCGA	7.02
GGTTGGCACGCTTAGGGAACAAAGGTCAGTGCCTAGGGAGATTAGAGTATCGGTCGA	7.22
TCTTCAAGGAGGTGAACTTTGAGACTATCCGCCTAGGGAGATTAGAGTATCGGTCGA	5.2
TTTGCTCACTGTAACCTTTGCCCCCCAAGTGCCTAGGGAGATTAGAGTATCGGTCGA	9.22
GAGTTATCTTCCTCCCCCCTTGGCTACATGGCCTAGGGAGATTAGAGTATCGGTCGA	4.15
CTGCCTTTCCCAGATGGATTGATAGACTTAGCCTAGGGAGATTAGAGTATCGGTCGA	0.78
TGAACTATTGAACCACCAGATAGAGCTTTTGCCTAGGGAGATTAGAGTATCGGTCGA	0.654
CTTTGGACTTGAATTATCCTTATGGTCTCTGCCTAGGGAGATTAGAGTATCGGTCGA	0.611
CTGCTTTTATGACCTTTGACTGCAGAAGATGCCTAGGGAGATTAGAGTATCGGTCGA	6.33
AGATTCGGTGAGGGATTGTTTAGGTACAAAGCCTAGGGAGATTAGAGTATCGGTCGA	1.25
ACCTGGAACTGAAAGAGACCTTTGACATCAGCCTAGGGAGATTAGAGTATCGGTCGA	5.23
CACAGACCTGCCTCTCTCTCATGTCTGTACGCCTAGGGAGATTAGAGTATCGGTCGA	0.832
CTGAGGAAGTGCTGACCTTTGGTCTAAACCGCCTAGGGAGATTAGAGTATCGGTCGA	6.93

Sequence	binding signal [log2 normalized intensity]
GCAGCTCTTTACAAAGCCCATGCTGGACCCGCCTAGGGAGATTAGAGTATCGGTCGA	4.69
AAGATTTATCAGGTCTTTCTTTCAGAACAGGCCTAGGGAGATTAGAGTATCGGTCGA	0.553
GGTGGACTTTGGCCGTGAAGCCGTCCTGTCGCCTAGGGAGATTAGAGTATCGGTCGA	5.87
TTTTAAGGTCTGGCATTCTTTTTGACCTTTGCCTAGGGAGATTAGAGTATCGGTCGA	8.23
CTGTTTCTTTGTGTGTCAACAGAGTGCTTAGCCTAGGGAGATTAGAGTATCGGTCGA	1.48
AGAATGGAGAAAACAACATTCCTTGTGTTTGCCTAGGGAGATTAGAGTATCGGTCGA	0.48
CTCAGTCATACCACATGGATGGATTCAGATGCCTAGGGAGATTAGAGTATCGGTCGA	0.256
CCCGGACCAGGCCGGGTCACGTGGGTCCAGGCCTAGGGAGATTAGAGTATCGGTCGA	3.63
ATCTCCAAACGAGACTTTGGACTTTGGACTGCCTAGGGAGATTAGAGTATCGGTCGA	11.9
AGACTTTTTTTTTCTTAATTGCCCTTTGCCGCCTAGGGAGATTAGAGTATCGGTCGA	5.04
AATCATGGGCCCACAGATGATCAAAGGTCAGCCTAGGGAGATTAGAGTATCGGTCGA	7.91
GAACAGCAAGACTTTGGCCCTGCAGACTTTGCCTAGGGAGATTAGAGTATCGGTCGA	3.02
CCAGAGCCTCCAAAGTCCGCTTGCCTGAGGGCCTAGGGAGATTAGAGTATCGGTCGA	-0.939
ATGGTGTTTGCTTTGTGAAGGCTTATCTGCGCCTAGGGAGATTAGAGTATCGGTCGA	0.591
CAATAAGCAATACATTGAACTTTGAACACCGCCTAGGGAGATTAGAGTATCGGTCGA	7.99
TAGGGAAAATAGTGACCCTGTCTCTCAGTCGCCTAGGGAGATTAGAGTATCGGTCGA	1.62
ATCAGAGCAAAGTTCAATTTCCAACAAATGGCCTAGGGAGATTAGAGTATCGGTCGA	3.74
GTCAGTCTTTGTTCTAGTAAGGCCTTCAAAGCCTAGGGAGATTAGAGTATCGGTCGA	0.595
ATGTACATGGACTTTGAACCAAGATATGCTGCCTAGGGAGATTAGAGTATCGGTCGA	7.68
GCAGAAGGTGTTTCAGATGGACCAAAGGTCGCCTAGGGAGATTAGAGTATCGGTCGA	6.13
GTCAAAACTTTGTTTGAGTTCCAAAGTCCAGCCTAGGGAGATTAGAGTATCGGTCGA	7.18
